Measured values reported in publication PMC4336329 (PLoS ONE, 2015).
Among all 310,000 compounds or so, about 14,000 (4.5%) showed an effect of 50% or more. The effect is printed as a negative number. This is one part of a sample in which strong results are shown more often than they occur.

Target: human ether-à-go-go-related gene (hERG) potassium channel (human, UniProt Q12809)
Assay: primary screen, population patch clamp on CHO cells stably expressing hERG; higher = less effect of the substance
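Further: peak tail current of the secondary pulse compared with the same well before compound.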

human ether-à-go-go-related gene (hERG) potassium channel, sequence (Q12809 whole entry, looked up): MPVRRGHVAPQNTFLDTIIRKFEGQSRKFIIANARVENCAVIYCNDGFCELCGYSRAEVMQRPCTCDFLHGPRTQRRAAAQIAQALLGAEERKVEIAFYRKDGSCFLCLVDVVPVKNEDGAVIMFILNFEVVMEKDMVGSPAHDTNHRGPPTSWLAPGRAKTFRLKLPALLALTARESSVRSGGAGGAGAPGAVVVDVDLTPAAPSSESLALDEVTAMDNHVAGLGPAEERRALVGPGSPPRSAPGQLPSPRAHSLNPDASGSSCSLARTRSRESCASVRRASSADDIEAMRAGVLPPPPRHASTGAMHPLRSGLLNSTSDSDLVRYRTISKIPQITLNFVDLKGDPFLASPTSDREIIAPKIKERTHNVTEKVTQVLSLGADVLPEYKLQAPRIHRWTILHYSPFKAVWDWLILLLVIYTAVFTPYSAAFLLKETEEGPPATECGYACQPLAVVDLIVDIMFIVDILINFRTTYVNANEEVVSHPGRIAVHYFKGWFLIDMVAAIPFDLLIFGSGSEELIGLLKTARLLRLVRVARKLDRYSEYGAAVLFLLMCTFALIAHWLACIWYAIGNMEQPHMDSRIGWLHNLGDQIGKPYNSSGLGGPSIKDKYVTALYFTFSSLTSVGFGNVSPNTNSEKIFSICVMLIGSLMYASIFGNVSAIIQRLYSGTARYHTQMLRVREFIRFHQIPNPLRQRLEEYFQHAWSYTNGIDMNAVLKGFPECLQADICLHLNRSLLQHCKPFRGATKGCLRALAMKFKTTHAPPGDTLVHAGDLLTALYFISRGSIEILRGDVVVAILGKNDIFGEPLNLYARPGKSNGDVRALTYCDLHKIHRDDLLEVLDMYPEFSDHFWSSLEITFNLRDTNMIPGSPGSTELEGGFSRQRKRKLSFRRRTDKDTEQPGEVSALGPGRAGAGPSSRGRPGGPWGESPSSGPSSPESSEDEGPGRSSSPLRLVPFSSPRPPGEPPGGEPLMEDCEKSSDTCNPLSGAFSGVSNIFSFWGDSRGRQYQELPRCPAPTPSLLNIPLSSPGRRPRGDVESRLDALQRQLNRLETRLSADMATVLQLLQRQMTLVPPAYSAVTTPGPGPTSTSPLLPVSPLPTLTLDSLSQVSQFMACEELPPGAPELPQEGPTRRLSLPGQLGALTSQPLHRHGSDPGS

| SMILES | hERG current change (%, negative = inhibition) at 10uM [%] |
| --- | --- |
| C#CCOCCOCCOCCNc1nc(N2CCN(C(=O)[C@H](CCCC[NH3+])n3cc(CCCC)nn3)CC2)nc(N2CCN(C(=O)[C@H](CCCC[NH3+])n3cc(CCC(=O)O)nn3)CC2)n1.[Cl-] | 17.4 |
| Cc1cc(=O)[nH]c(/N=C(\N)Nc2ccc(SC(F)F)cc2)n1 | -15.8 |
| CCN(CC)S(=O)(=O)c1ccc2c(c1)N(CC(=O)N(CCc1ccncc1)C(C)C)C(=O)CO2 | -53.3 |
| CC(C)Cc1ccc(CN2CCCC(NC(=O)c3ccoc3)C2)cc1 (stereo not shown) | -70.9 |
| CCOC(=O)c1ccccc1NC(=S)N1CCN(C2CCCCC2)CC1 | -62.3 |
| Cc1cc(C(F)(F)F)nc(SCC(=O)NC2CCCCC2)n1 | -10 |
| Cn1c(SCC(=O)Nc2ccccc2[N+](=O)[O-])nnc1C(F)(F)F | -3.31 |
| COc1cc(/C(C)=N/N2CCN(Cc3ccc(C)cc3)CC2)ccc1O | -44.3 |
| CCN(Cc1ccccc1)C(=O)C1CCN(Cc2ccc(SC)cc2)CC1.O=C(O)C(=O)O | -71.8 |
| O=C(N/C(=C\c1ccccc1)C(=O)N1CCOCC1)c1cccc(Br)c1 | 18.8 |
| O=C1C=C(c2ccccc2)CC(c2ccc(F)cc2)C1 (stereo not shown) | -28.2 |
| CNc1nnc(-c2ccc(N(C)C)cc2)s1 | 8.65 |
| COc1ccc(-c2nnc(OCc3ccccc3)c3ccccc23)cc1 | 1.82 |
| Cc1cc(C)n(-c2cc(N3CCN(C(=O)c4cccc(F)c4)CC3)ccc2[N+](=O)[O-])n1 | -67.9 |
| COc1cc(C(=O)N2CCN(c3ncnc4sc(C)c(C)c34)CC2)cc(OC)c1OC | -47.2 |
| O=C(Nc1cccc(-c2nnc(-c3ccccc3)o2)c1)C1CCCO1 (stereo not shown) | -66.5 |
| Cc1ccc(C)c(NC(=S)N2CCC(NC(=O)c3cccc(F)c3)CC2)c1 | 1.08 |
| CCOc1ccc(CCNC(=O)C(O)c2ccccc2)cc1 (stereo not shown) | 4.11 |
| O=C(Nc1ccccc1C(=O)NCCCN1CCOCC1)c1ccc(Cl)cc1 | -15.5 |
| Cc1c(C(=O)Nc2c(C)n(C)n(-c3ccccc3)c2=O)oc2ccccc12 | 15.8 |
| CCOC(=O)CNC(=O)c1cnn2cccnc12 | 2.78 |

| SMILES | hERG current change (%, negative = inhibition) at 10uM [%] |
| --- | --- |
| CCn1c(SCC(=O)c2ccc(Cl)s2)nnc1-c1cccs1 | -35.5 |
| COc1cc(CN(C)Cc2nc3cc(C(F)(F)F)ccc3c(=O)[nH]2)ccc1OC(F)F | -66.5 |
| C=CCOc1ccc(CNCCc2ccc(S(N)(=O)=O)cc2)cc1.Cl | -81.4 |
| Cc1cc(OC(C)C(=O)Nc2cccnc2)ccc1Cl (stereo not shown) | 2.05 |
| O=C(c1cn(-c2ccccc2)nc1-c1cccnc1)N1CCN(S(=O)(=O)c2ccccc2F)CC1 | -70.5 |
| O=C(Cc1ccccn1)c1ccccc1 | 30.3 |
| CC(C)CNc1nc(Oc2ccc(=O)[nH]n2)nc(N(C)C)n1 | 8.46 |
| O=C1CCCc2c1nc(-c1ccco1)n2O | 12.1 |
| CC1C(=O)N2CCCc3cc(S(=O)(=O)N4CCC(C(N)=O)CC4)cc1c32 (stereo not shown) | 7.24 |
| O=C(NN1C(=O)C2C3c4ccccc4C(c4ccccc43)C2C1=O)c1ccc(Cl)cc1 (stereo not shown) | -8.19 |
| CN(Cc1ccccc1)C(=O)c1cccc(C(=O)N(C)Cc2ccccc2)c1 | -3.07 |
| CN(Cc1nc2ccccc2n1C)S(C)(=O)=O | -5.28 |
| O=[N+]([O-])c1ccc(N2CCN(C(=S)Nc3cccc(F)c3)CC2)cc1 | -52 |
| CCOc1ccc(-n2ccnc2SCC(=O)N2CCCc3ccccc32)cc1 | -13.7 |
| O=C(CN1CCCCC1)Nc1cc(S(=O)(=O)N2CCOCC2)ccc1N1CCCC1 | 6.08 |
| O=C(COC(=O)C1C2CC3OC(=O)C1C3C2)Nc1ccc(F)cc1 (stereo not shown) | 13.2 |
| N#Cc1cnn2c(-c3ccccc3)ccnc12 | 2.49 |
| CC1CCCCN1CCCNC(=O)c1ccc2nc(N3CCCCC3)sc2c1 (stereo not shown) | -22.8 |
| COc1ccc(C(CNC(=O)c2oc3ccc(Cl)cc3c2C)N2CCCCC2)cc1 (stereo not shown) | -25.9 |
| c1ccc(CNc2ncnc3c2oc2ccccc23)nc1 | -1.56 |
| CCCN(CCC)CCCNc1ccc2nnc(-c3ccc(F)cc3)n2n1 | -55.9 |

| SMILES | hERG current change (%, negative = inhibition) at 10uM [%] |
| --- | --- |
| NS(=O)(=O)c1ccc(CCNC(=O)CN2C(=O)c3ccccc3S2(=O)=O)cc1 | 1.3 |
| Cn1c(CC(=O)Nc2ccccc2)nnc1SCCOc1ccccc1 | 2.08 |
| Cc1cc(C)n(-c2cc(N3CCN(S(=O)(=O)c4ccc5ccccc5c4)CC3)ccc2[N+](=O)[O-])n1 | -1.13 |
| Cc1ccccc1C(=O)NCC(c1ccco1)N1CCc2ccccc21 (stereo not shown) | -55.7 |
| O=C(NCCc1ccc(Cl)cc1)C1CCN(c2cnccn2)CC1 | -35.3 |
| CC(C)N=c1cc2n(-c3ccc(Cl)cc3)c3ccccc3nc-2cc1Nc1ccc(Cl)cc1 | 35.9 |
| CCN(CC)C(=O)C1CCN(Cc2cn(C)nc2-c2ccc(Oc3ccccc3)cc2)CC1 | -46.9 |
| Cc1ccccc1N1CCN(Cc2cccc(C(=O)O)c2)CC1.Cl | 1.27 |
| O=C(Cc1ccc([N+](=O)[O-])cc1)N/N=C/c1ccc([N+](=O)[O-])o1 | -64.7 |
| COc1ccc(N2CCN(CCC(N)=O)CC2)cc1 | 3.39 |
| CC(=O)Nc1ccc(NC(=O)CN(C)S(=O)(=O)c2ccc3nc(C)sc3c2)cc1 | 25.7 |
| O=C1CSC(c2cccnc2)N1c1cccc(Cl)c1 (stereo not shown) | -1.13 |
| COc1ccc(CCNC(=O)c2cc3sccc3n2C)cc1OC | -6.67 |
| Cc1cc(=O)n2nc(N3CCCC(C(=O)N4CCOCC4)C3)sc2n1 (stereo not shown) | 3.1 |
| COc1ccc(NC(=O)c2cc([N+](=O)[O-])ccc2N2CCNCC2)cc1 | -44.5 |
| CC(=O)C1C(c2cccc(F)c2)c2c(n[nH]c2C)CC1(C)O (stereo not shown) | 15.7 |
| CCc1nn(CCCC(=O)NCc2ccco2)c(=O)c2cc3occc3n12 | -14 |
| COc1ccc2c(C)c(CCC(=O)N3C[C@H]4C[C@@H](C3)c3cccc(=O)n3C4)c(=O)oc2c1 | -34.9 |
| CC1CCC(N2CCN(c3ccc([N+](=O)[O-])cc3)CC2)CC1 (stereo not shown) | -74.8 |
| CCc1nnc(NC(=O)CN2CCN(Cc3cccc(Cl)c3)CC2)s1 | -8.15 |
| CCN(Cc1ccccc1)S(=O)(=O)c1cc(C(=O)NCC2CCCCC2)ccc1OC | -9.52 |

| SMILES | hERG current change (%, negative = inhibition) at 10uM [%] |
| --- | --- |
| Cc1c(NC(=O)c2cc(-c3ccccc3)on2)c(=O)n(-c2ccccc2)n1C | -27.7 |
| CC(C)Cc1nnc(NC(=O)CN2C(=O)NC3(CCCC3)C2=O)s1 | -9.22 |
| COc1ccc(Cl)cc1NC(=O)Nc1cc(C)on1 | 0.43 |
| O=C(CSc1nccc(=O)[nH]1)Nc1ccc2c(c1)OCCO2 | 51.6 |
| CCOC(=O)c1[nH]c2ccc(C)cc2c1N=C(C)N(C)C | -9.99 |
| COc1cc(NC(=S)NCCSc2ccc(C)cc2)cc(OC)c1 | -1.01 |
| COc1ccccc1CNC(=O)CCS(=O)(=O)Cc1ccc(C)cc1 | 11.3 |
| O=C1c2ccc(Cl)cc2S(=O)(=O)c2cccc(C(=O)N3CCN(c4ccc(Cl)cn4)CC3)c21 | -39.9 |
| O=C(NCCOc1ccccc1)C1CCC(=O)N(CCc2ccccn2)C1 (stereo not shown) | -11.9 |
| Cn1c(/C(C#N)=C2/CCCCCN2)nc2ccccc21 | -12.5 |
| O=C(O)c1n[nH]c2ccccc12 | -4.09 |
| CC(C)Nc1nnc(SCC(=O)/C=C2\N(C)c3ccccc3C2(C)C)s1 | -65.1 |
| CCN(CC(=O)N1CCCCC1)S(=O)(=O)c1ccccc1 | -7.12 |
| CC(=O)c1c(C)[nH]c(C(=O)OCn2nnc3ccccc3c2=O)c1C | 9.87 |
| O=C(NCCCN1CCCC1=O)c1cc(-c2ccc3c(c2)OCO3)nc2ccccc12 | -4.06 |
| CC(C)c1nnc(NC(=O)C2CCCN2S(=O)(=O)c2ccc(Cl)cc2)s1 (stereo not shown) | 7.71 |
| CC(Oc1ccc(Br)cc1Br)C(=O)NC1CCCC1 (stereo not shown) | 16.2 |
| O=C(Nc1ccc2oc(=O)ccc2c1)c1ccc(-c2ccc(Cl)cc2)o1 | 3.37 |
| CC(C)(C)c1ccc(Cn2c(=N)n(CC(O)c3ccco3)c3ccccc32)cc1.Cl (stereo not shown) | -71.9 |
